Measured values taken from PubChem BioAssay AID493169 (National Center for Advancing Translational Sciences (NCATS), 2011).
Results filed as inconclusive are left out. A call without a number means that no potency is given here. Activity calls are given as the source filed them. Calls follow the shape of the dose curve; as a rule, active = well fitted inhibition curve with a large enough effect; inconclusive = small, poorly fitted or top-dose-only effect; inactive = flat fitted curve, though single readings scatter.

Test: CHOP2 Reporter Counterscreen Assay for Inhibitors of Ubiquitin-specific Protease USP2a;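 also: activated enterokinase alone at 50 pM in a cell-free format rather than USP2a or CHOP2; nearly all actives have a fitted effect of over 55% in size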
Conditions: purified enterokinase, fluorogenic substrate, 485/531 nm; series mostly up to 38.3 µM
How it was run: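 Cell-free counterscreen with pre-activated enterokinase alone (50 pM final) in 20mM Tris-HCl pH 8.0, 2mM CaCl2, 2mM beta-mercaptoethanol, 0.05% CHAPS; compound preincubation 30 min RT, reporter substrate 25nM final, fluorescence read after 10 min (Ex 485/Em 531).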
Potency is read from the fitted curve at half-maximal effect.

Row | Structure (SMILES) | Potency
1 | O=c1/c(=C/c2ccco2)sc2n1CN(c1cccc(Br)c1)CN=2 | inactive
2 | O=C(CCS(=O)(=O)c1ccc(Br)s1)NC1CCCC1 | inactive
3 | Cc1ccc(NC(=O)CN2C(=O)N/C(=C/c3ccco3)C2=O)cc1 | 5.01 µM (active)
4 | O=C(CSc1nc2ccccc2s1)NCCCN1CCOCC1 | inactive
5 | CC1CCN(CC(O)COc2cccc(F)c2)CC1 (stereo not given) | inactive
6 | COc1ccc(CCn2c(O)cc3nn(-c4nc5ccccc5s4)c(=O)c-3c2C)cc1 | 11.2 µM (active)
7 | CCC1SC2=NC(C)=C(C(=O)OCCOC)C(c3ccc(C(=O)OC)cc3)N2C1=O (stereo not given) | inactive
8 | CCN=C1SC(C(=O)Nc2cccc(OCC)c2)CC(=O)N1CC (stereo not given) | inactive
9 | CCCC(c1nnnn1Cc1ccc(OC)cc1)N1CCC(C(N)=O)CC1 (stereo not given) | inactive
10 | O=C(CSc1nccc(=O)[nH]1)N1N=C2/C(=C/c3ccco3)CCCC2C1c1ccco1 (stereo not given) | 8.91 µM (active)
11 | O=C(NNC(=O)c1cc2ccccc2cc1O)Nc1ccccc1F | inactive
12 | Cc1nn(CC(=O)Nc2cccc(S(N)(=O)=O)c2)c(C)c1[N+](=O)[O-] | inactive
13 | CCOC(=O)C1CCCN(C(=O)c2cc(-c3ccco3)nc3ccccc23)C1 (stereo not given) | 5.62 µM (active)
14 | O=C(Nc1ccc(S(=O)(=O)Nc2ncccn2)cc1)c1ccc(S(=O)(=O)N2CCCC2)cc1 | inactive
15 | Clc1ccc2c(N/N=C/c3ccc(Br)cc3)ccnc2c1 | 7.94 µM (active)
16 | O=[N+]([O-])c1cc(-c2ccc(/C=N\n3cnnc3)o2)cc([N+](=O)[O-])c1 | 10 µM (active)
17 | CC1=NN(C(=O)c2csc(C)c2C)C(O)(C(F)(F)F)C1 (stereo not given) | inactive
18 | CC(C)CC(=O)Nc1cccc(-c2nc3ccccc3o2)c1 | inactive
19 | COc1cccc(/C=N/n2c(SC)nnc2-c2ccccc2)c1O | inactive
20 | O=C(CCNc1cccc(Cl)c1)c1ccco1 | inactive

Row | Structure (SMILES) | Potency
21 | CSC1=NCCN1C(=O)Cc1ccc(F)cc1 | inactive
22 | COc1ccc(CN(Cc2cc3cc(C)ccc3[nH]c2=O)C(=O)N(C)C)cc1 | inactive
23 | COc1ccc(Cl)cc1C(=O)Nc1cccc(-c2ccc3nncn3n2)c1 | 10 µM (active)
24 | NC(=O)c1ncc(C(F)(F)F)cc1Oc1cccc(F)c1 | inactive
25 | COc1ccc(C2CC(=O)N3CN(c4ccccc4F)CSC3=C2C#N)cc1OC (stereo not given) | inactive
26 | CC(C)(C)[C@H]1COC(=O)[C@@H](Cc2ccc(F)cc2)C/C=C\C[C@@H](CC(=O)N[C@@H](CO)Cc2ccccc2)C(=O)N1 | inactive
27 | CSc1cccc(NC(=O)c2ccccc2N(C)S(C)(=O)=O)c1 | inactive
28 | COc1ccc2[nH]c(=O)c(CN(C3CCCCC3)C(c3nnnn3Cc3ccco3)C(C)C)cc2c1 (stereo not given) | 10 µM (active)
29 | Cc1ccc(S(=O)(=O)N2[C@@H](c3ccccc3F)C(C(=O)O)=CC[C@H]2c2ccc(Cl)c(Cl)c2)cc1 | inactive
30 | COc1cccc(C(=O)NCc2ccc3[nH]c(C)cc3c2)c1 | inactive
31 | CC(=O)Nc1cc[n+](CC(=O)c2ccc(Cl)cc2)cc1 | inactive
32 | Cc1ccc(N=C2NC(=O)/C(=C/C=C/c3ccco3)S2)cc1C | 8.91 µM (active)
33 | O=C(CSc1ncn[nH]1)Nc1ccc(Br)cc1F | inactive
34 | O=C(Nc1cccc(-c2nn[nH]n2)c1)c1ccc(Br)s1 | 3.98 µM (active)
35 | CCOc1ccccc1N1C(=O)CC(Nc2ccc(N3CCOCC3)cc2)C1=O (stereo not given) | inactive
36 | Cc1ccc(C(=O)Oc2coc(CSc3nnc(NC(=O)c4cccs4)s3)cc2=O)cc1 | 3.16 µM (active)
37 | CCOc1ccccc1C(=O)N[C@H](C(=O)Nc1ccc(OC)c(S(=O)(=O)N2CCOCC2)c1)C(C)C | inactive
38 | O=C1Nc2ccc(S(=O)(=O)N3CCCCCC3)c3cccc1c23 | inactive
39 | COc1cc(C(O)P(=O)(OC(C)C)c2ccc(N(C)C)cc2)cc(OC)c1OC (stereo not given) | inactive
40 | Cc1nc(N(C)C)c2sc(=S)n(C)c2n1 | inactive
